Compound activity: PubChem, National Center for Advancing Translational Sciences (NCATS)
JMJD2A Tudor inh: qHTS Assay for Inhibitors of JMJD2A-Tudor Domain; Lysine-specific demethylase 4A (Homo sapiens), O75164; AlphaScreen JMJD2A-Tudor / H3K4me3 peptide binding; Potency, µM (doses to about 114 µM), inactives show at the top dose activity change, negative = inhibition, actives largely listed as inhibitors; 390,000 tested, 4.4% active; AID 504339, 2011; further: on the % scale 0 is the no-effect control and ±100 the full control effect; nearly all actives have a fitted effect of over 50% in size
G9a inh: qHTS Assay for Inhibitors of Histone Lysine Methyltransferase G9a. Histone-lysine N-methyltransferase EHMT2 (Homo sapiens), Q96KQ7. G9a H3K9 monomethylation, AlphaScreen, 2 h. Potency, µM (titrated, usually from 102 µM), for the others: at the top dose activity, negative = inhibition, usual class: inhibitors. 350,000 tested, 8.8% active. AID 504332, 2011; further: on the % scale 0 is the no-effect control and ±100 the full control effect; nearly all actives have a fitted effect of over 75% in size
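AlphaScreen read-out: biotin-H3K9 peptide (500 nM) methylation by 20 nM enzyme with 20 uM SAM, 2 h at room temperature after 15 min compound preincubation; anti-monomethyl H3K9 antibody plus donor/acceptor beads, 10 min dark.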
BAZ2B block: qHTS Assay for Inhibitors of BAZ2B. Bromodomain adjacent to zinc finger domain protein 2B (Homo sapiens), Q9UIF8. AlphaScreen BAZ2B-H3K14Ac peptide displacement. Potency, µM (series often up to 114 µM), for inactives: top-dose activity change, negative = inhibition, actives largely listed as inhibitors. 360,000 tested, 4.4% active. AID 504333, 2011; further: on the % scale 0 is the no-effect control and ±100 the full control effect; nearly all actives have a fitted effect of over 60% in size
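Multi-concentration screen (max 110 uM) measuring displacement of acetylated histone H3 peptide from BAZ2B by AlphaScreen, using 50 nM protein, 50 nM peptide and 10 ug/mL streptavidin donor plus Ni-chelate acceptor beads.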
HP1b binding inh: HTS for Inhibitors of HP1-beta Chromodomain Interactions with Methylated Histone Tails; Chromobox protein homolog 1 (Homo sapiens), P83916; AlphaScreen HP1-beta / biotin-H3K9me3 peptide binding; Potency, µM (series often up to 114 µM), without a hit: at the highest dose activity change, negative = inhibition, most hits filed as inhibitors; 390,000 tested, 0.56% active; AID 540317, 2011; further: nearly all actives have a fitted effect of over 70% in size
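AlphaScreen: HP1-beta (50 nM) preformed 30 min with biotin-H3(1-18)K9me3 peptide (50 nM) in PBS pH 7.4, 0.01% Tween-20. Compound added for 30 min at RT, then streptavidin donor/nickel chelate acceptor beads (10 ug/mL) for 30 min.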
GLS inhibitor: qHTS for Inhibitors of Glutaminase (GLS); AID 624170, 2012; Potency, µM (doses to about 45.5 µM), without a hit: at the highest dose activity change, negative = inhibition, most hits filed as inhibitors; GLS enzymatic activity, qHTS titration; 410,000 tested, 0.21% active; Glutaminase kidney isoform, mitochondrial (Homo sapiens), O94925; further: on the % scale 0 is the no-effect control and ±100 the full control effect
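Human kidney-isoform GLS in 45 mM KH2PO4 pH 8.2, 0.02% Tween-20, with compound, started with 1mM L-Glutamine (added stock). Glutamate oxidase/HRP/Amplex red coupled fluorescence read at start and after 30 min at RT.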
L3MBTL1 block: qHTS Assay for the Inhibitors of L3MBTL1 | Lethal(3)malignant brain tumor-like protein 1 (Homo sapiens), Q9Y468 | AlphaScreen L3MBTL1–H3K9me1 peptide binding | Potency, µM (series often up to 57.1 µM), without a hit: at the highest dose activity, negative = inhibition, most hits filed as inhibitors | 230,000 tested, 0.66% active | AID 485360, 2010; further: on the % scale 0 is the no-effect control and ±100 the full control effect; nearly all actives have a fitted effect of over 60% in size
Target sequence (Q9Y468 whole entry, looked up): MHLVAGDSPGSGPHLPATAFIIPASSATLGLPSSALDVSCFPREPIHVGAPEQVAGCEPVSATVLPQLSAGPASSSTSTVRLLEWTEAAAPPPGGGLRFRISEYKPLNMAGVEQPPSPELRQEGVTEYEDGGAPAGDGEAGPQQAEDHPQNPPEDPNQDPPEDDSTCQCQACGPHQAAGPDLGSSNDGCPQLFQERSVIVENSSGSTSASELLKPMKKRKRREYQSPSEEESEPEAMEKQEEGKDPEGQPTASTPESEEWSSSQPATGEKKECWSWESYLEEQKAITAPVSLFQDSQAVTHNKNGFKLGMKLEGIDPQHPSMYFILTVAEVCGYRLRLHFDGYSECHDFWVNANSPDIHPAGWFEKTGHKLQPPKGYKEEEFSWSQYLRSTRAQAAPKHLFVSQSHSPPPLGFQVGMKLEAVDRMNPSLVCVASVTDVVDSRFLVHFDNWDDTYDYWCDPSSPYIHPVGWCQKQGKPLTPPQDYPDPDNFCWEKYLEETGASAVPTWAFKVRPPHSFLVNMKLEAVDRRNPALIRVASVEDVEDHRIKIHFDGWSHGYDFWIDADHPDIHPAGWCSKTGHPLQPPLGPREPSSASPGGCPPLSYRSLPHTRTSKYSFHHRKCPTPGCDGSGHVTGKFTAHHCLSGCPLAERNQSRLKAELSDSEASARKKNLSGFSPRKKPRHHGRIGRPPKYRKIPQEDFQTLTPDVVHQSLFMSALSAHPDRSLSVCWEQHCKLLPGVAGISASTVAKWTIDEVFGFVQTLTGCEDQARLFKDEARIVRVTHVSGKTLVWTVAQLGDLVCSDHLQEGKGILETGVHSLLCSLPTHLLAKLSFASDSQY
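AlphaScreen assay: L3MBTL1 (50 nM final) was preincubated 30 min at room temperature with biotinylated H3(1-15)K9me1 peptide (75 nM final), then 30 min with library compounds; streptavidin donor and nickel chelate acceptor beads (10 ug/mL final) added, 30 min dark.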
Numbers without * were called inactive; ? = inconclusive; nt = not tested or not shown; [ ] = another dose, or the depositor's remark. The list is not random: actives were taken first. Their share in the collection is about 10%. The call rests on the fitted dose curve; in most records, active means well fitted curve in the direction sought with a large enough effect; inconclusive means small, poorly fitted or top-dose-only effect, or another doubt; inactive means no such curve, though single readings can be large; an effect the other way counts as inactive or inconclusive. Potency means the concentration at half of the fitted maximal effect.

SMILES	JMJD2A Tudor inh	G9a inh	BAZ2B block	HP1b binding inh	GLS inhibitor	L3MBTL1 block
CCOC(=O)c1c2c3c(cccc3n(C)c1=O)C(=O)c1ccccc1-2	?	15%[0.501 µM]	?	-1%	-8%	0%[2.29 µM]
CC(C)NC(=O)NC(=O)CN1c2cccc3cccc(c23)S1(=O)=O	2%	32µM*	-2%	43%	-2%	nt
O=C(NN=C1CCC(=NNC(=O)c2ccccn2)CC1)c1ccccn1	22µM*	nt	7.9µM*	33%	3%	-28%
Cc1csc(NC(=O)CSc2nncn2C)n1	2%	35%[59 µM]	11%	34%	1%	4%
CC(C)C[C@@H]1NC(=O)[C@H](Cc2ccc(O)cc2)NC(=O)[C@H](CCC(N)=O)NC(=O)c2cc([N+](=O)[O-])cc(I)c2NCC[C@@H](C(N)=O)NC1=O	nt	7.1µM*	50µM*	nt	nt	-2%
CCn1c(SCC(N)=O)nnc1-c1cc2c(C)nn(-c3ccccc3)c2s1	-15%	45µM*	9%	34%	-4%	-2%
CNc1ccccc(-c2ccc3ccccc3n2)c1=O	-16%	89µM*	-2%	47%	-12%	-2%
Cc1ccnc2nc(C(=O)Nc3nnc(CC(C)C)s3)nn12	45µM*	25µM*	-35%	17%	-3%	nt
COc1ccc(CNC(=O)c2sc3nc4n(c(=O)c3c2C)CCCCC4)cc1	89µM*	14µM*	16µM*	3%	2%	nt
Cc1ccc(CN2C(=O)SC(Nc3ccc(Cl)cc3)C2=O)cc1 (stereo unspecified)	8%	7%[59 µM]	12%	42%	-12%	nt
Cc1nnc(N2CCC(C(=O)N3CCCCC3)CC2)c2nn(-c3ccccc3)c(C)c12	-21%	-10%[59 µM]	-5%	34%	-2%	nt
C=CCNC(=S)Nc1cc(C)ccn1	-9%	1.6µM*	-1%	30%	-5%	nt
COc1cccc(C(=O)Nc2sc3c(c2C#N)CCN(C(C)=O)C3)c1	-30%	5µM*	nt	?	3%	nt
CCCCC(Br)C(=O)Nc1ccc(S(=O)(=O)Nc2cc(C)nc(C)n2)cc1 (stereo unspecified)	-6%	50µM*	-23%	14%[57 µM]	-28%	nt
Cc1ccc(S(=O)(=O)CCC(=O)Oc2ccc(-c3nnco3)cc2)cc1	-1%	20µM*	-2%	33%	8%	-5%
O=C1/C(=C/c2cccs2)SC(=S)N1c1ccccc1	1%	21%[59 µM]	-4%	24%	0%	4%
Cc1cc2c(cc1C)/C(=N/NC(=O)c1ccccn1)CCC2	-6%	nt	50µM*	54%	13%	-11%
Cc1occc1-c1n[nH]c(=S)n1-c1ccccc1	7.1µM*	5µM*	-7%	25%	-4%	9%
COCc1nc2ccccc2n1Cc1ccc(C(C)(C)C)cc1	-4%	6%[59 µM]	8%	42%	1%	nt
CCCCC(=O)NC1(C(F)(F)F)C(=O)Nc2c1c(=O)[nH]c(=O)n2-c1ccc(C)c(C)c1 (stereo unspecified)	-15%	-43%[59 µM]	-3%	9%	0%	nt
CCSc1nnc(CNC(=O)C23CC4CC(CC(C4)C2)C3)n1Cc1ccccc1	?	32µM*	6%	42%	-8%	5%
Cc1cc(C2=NNC(=NCCc3ccccc3)SC2)c(C)n1CC1CCCO1 (stereo unspecified)	50µM*	35µM*	-37%	?	-8%	nt
COc1ccc(C)cc1Nc1c2c(nc3ccccc13)CCC2	?	-14%	-25%	?	2%	nt
COc1ccc(OC)c2c1C(=O)c1ccccc1C2=O	-12%	-3%[59 µM]	-1%	12%	-13%	-9%
Cc1ccc(NS(=O)(=O)c2cnc(N)nc2)c(C)c1	-14%	-6%[59 µM]	0%	9%[57 µM]	5%	nt
SMILES	JMJD2A Tudor inh	G9a inh	BAZ2B block	HP1b binding inh	GLS inhibitor	L3MBTL1 block
Cc1cccn2c(=O)c(C(=O)NCc3cccc(F)c3)cnc12	-3%	37%[59 µM]	8%	33%	-11%	nt
COc1ccc(CCNC(=O)CN2CCN(c3ccccc3Cl)CC2)cc1	-17%	-49%[59 µM]	-15%	13%	12%	nt
c1ccc(CCN(Cc2ccccc2)C2CCN(C3CCCC3)CC2)cc1	2.2µM*	50µM*	50µM*	?	8%	nt
Cc1cc(C)c2c(=O)c3c(oc2c1)C(=O)N(CCCOC(C)C)C3c1ccccc1F (stereo unspecified)	-20%	0%[59 µM]	0%	28%	-2%	nt
CCOc1ccc(C(=O)Nc2c(C(=O)Nc3ccccc3OC)oc3ccccc23)cc1OCC	-6%	-48%[59 µM]	-5%	23%	0%	nt
O=C(CN1CCCc2ccccc21)N/N=C/c1ccccc1	-32%	45µM*	?	7%	3%	-18%
CCCn1c(SCC(=O)N2CCCCC2)nnc1-c1ccccn1	nt	-4%	1%	nt	nt	6%
COc1cc(-c2csc(N3CCOCC3)n2)cc(OC)c1OC	-24%	56µM*	?	14%	-6%	4%
Cc1ccc(NC(=O)c2sc3nc4n(c(=O)c3c2C)CCCCC4)c(Br)c1	2%	11%[59 µM]	2%	32%	-1%	nt
O=C(CC1NCCc2ccccc21)Nc1ccccc1Cl (stereo unspecified)	-3%	-1%	1%	22%	3%	1%
Cc1ccc(Sc2oc(/C=N/n3cnnc3)cc2Br)cc1	-22%	-34%	0%	10%	8.9µM*	1%
Cc1ccc(-n2cc[nH]c2=S)c(C)c1	-7%	8.9µM*	-11%	-12%	-19%	11%
COc1cc(C2CC(=O)N3CN(Cc4ccco4)CSC3=C2C#N)ccc1OCc1ccccc1 (stereo unspecified)	22µM*	1.3µM*	45µM*	?	-17%	-13%
COc1ccc(NC(=O)Nc2nnc(N3CCCCCC3)s2)c(OC)c1	-2%	?	-27%	49%	0%	nt
NC(=O)CC(NC(=O)Cc1ccc(Br)cc1)c1ccc(NCCN2CCCCC2)c([N+](=O)[O-])c1 (stereo unspecified)	-5%	nt	50µM*	21%	11%	-7%
CN(Cc1ccccc1)S(=O)(=O)c1ccc(-c2cnc(C3CC3)o2)cc1	-14%	6%[59 µM]	-4%	0%	-11%	nt
